Bioassay records (PubChem)
Compounds with a hit are over-represented: about 6.9% of the library has one in this group of screens.
SW480 rereplic = induces DNA re-replication in SW480 colon adenocarcinoma cells. SW480 DNA re-replication, Hoechst DNA content imaging, 48 h. Potency, µM (top dose mostly 46.1 µM), without a hit: at the top dose re-replication activation, actives largely listed as activators. hit rate 1.8% among 340,000; note: potency is the fitted concentration of half-maximal effect; % of control where 0% means no effect; nearly all actives have a fitted effect of over 55% in size
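Quantitative HTS format with DMSO vehicle controls; 48 hr drug incubation at 37 C, then 40 min Hoechst staining and scanning imager measurement at 405 nm excitation.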
Giardia killer = kills Giardia lamblia; Giardia lamblia trophozoite viability; activity change, % at 7.66 µM, hits read low; hit rate 0.15% among 340,000; AID 540267; in the data active = activity change below about -80%; inconclusive = between about -30% and that limit;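 note: parasites exposed to compound for two days anaerobically before the ATP read; % is set by controls: 0 for no effect and ±100 for the full control effect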
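Viability, read as ATP luminescence: trophozoites at 100 cells/well, compound added, 48 hrs anaerobic at 37 deg C, then 15-30 min room-temperature development before reading.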
KB-3-1 tox = kills parental KB-3-1 adenocarcinoma cells; hit rate 1.4% among 400,000; Potency, µM (top dose mostly 46.1 µM), usual class: cytotoxic; KB-3-1 viability, CellTiter-Glo ATP luminescence, 72 h; note: potency is the fitted concentration of half-maximal effect; % is set by controls: 0 for no effect and ±100 for the full control effect; nearly all actives have a fitted effect of over 60% in size
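Parental KB-3-1 viability, qHTS format: 72 h compound exposure, 37 °C; CellTiter-Glo; media-only wells and DMSO plates as controls; concentration-effect fits on corrected data.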
MCF10A rereplic = induces DNA re-replication in MCF 10a normal breast cells; MCF 10A DNA re-replication, Hoechst nuclear intensity, 48 h; Potency, µM (doses to about 46.1 µM), without a hit: top-dose activity, positive = re-replication, hits mostly activators; hit rate 2.9% among 350,000; AID 624296; note: potency is the fitted concentration of half-maximal effect; % of control where 0% means no effect; nearly all actives have a fitted effect of over 50% in size
KB-V1 MDR tox = KB-V1 MDR subline cytotoxicity; KB-V1 MDR cells viability, CellTiter-Glo, 72 h; hit rate 3.4% among 400,000; AID 1347076; Potency, µM (titrated, usually from 46.1 µM), usual class: cytotoxic; note: potency is the fitted concentration of half-maximal effect; % is set by controls: 0 for no effect and ±100 for the full control effect; nearly all actives have a fitted effect of over 60% in size
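Drug-selected KB-V1 cells, grown in DMEM lacking phenol red with 10% FBS, receive compound titrations; after three days at 37 degrees C, surviving cell ATP is quantified by CellTiter-Glo luminescence and responses normalized and curve-fitted.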
ASM inhibitor = inhibitors of human secretory acid sphingomyelinase | P17405 | placental ASM, HMU-PC fluorogenic substrate, 60 min | Potency, µM (top dose mostly 57.5 µM), for inactives: at the top dose activity change, negative = inhibition, hits mostly inhibitors | hit rate 0.006% among 340,000; note: potency is the fitted concentration of half-maximal effect
Target sequence (P17405 47-631 limits assumed): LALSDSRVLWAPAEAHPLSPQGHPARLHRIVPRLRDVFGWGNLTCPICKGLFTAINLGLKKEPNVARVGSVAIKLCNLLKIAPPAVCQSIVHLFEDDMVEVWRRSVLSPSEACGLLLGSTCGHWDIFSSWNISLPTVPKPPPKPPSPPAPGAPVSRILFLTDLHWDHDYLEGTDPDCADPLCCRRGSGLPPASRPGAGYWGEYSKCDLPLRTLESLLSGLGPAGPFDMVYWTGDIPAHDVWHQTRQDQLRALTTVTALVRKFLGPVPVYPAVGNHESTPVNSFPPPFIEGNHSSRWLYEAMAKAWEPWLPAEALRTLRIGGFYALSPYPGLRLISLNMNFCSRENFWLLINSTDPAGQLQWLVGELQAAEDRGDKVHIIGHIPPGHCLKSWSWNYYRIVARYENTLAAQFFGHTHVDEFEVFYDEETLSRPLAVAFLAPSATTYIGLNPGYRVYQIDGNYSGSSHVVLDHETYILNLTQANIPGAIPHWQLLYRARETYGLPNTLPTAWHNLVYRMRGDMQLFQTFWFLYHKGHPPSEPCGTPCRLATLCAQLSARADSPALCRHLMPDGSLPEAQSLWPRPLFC
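HMU-PC0 cleavage (9 uM final) by human placental ASM, 60 min at 37 °C following 10 min compound exposure at RT; stopped at pH 10, fluorescence Ex 386/Em 447 nm.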
Active calls of the source: *; i = inactive; u = inconclusive; x = not tested or not shown; [ ] = remark or other dose. Unless noted, calls come from the whole dose curve; as a rule, active = well fitted curve in the direction sought with a large enough effect; inconclusive = small, poorly fitted or top-dose-only effect, or another doubt; inactive = no such curve, though single readings can be large; an effect the other way counts as inactive or inconclusive.

SMILES	SW480 rereplic	Giardia killer	KB-3-1 tox	MCF10A rereplic	KB-V1 MDR tox	ASM inhibitor
Cc1ccccc1OCC(=O)Nc1ccc(N2CCN(S(C)(=O)=O)CC2)cc1	-1.4%	-13.0	i	9.1%	3.66µM*	-2.7%
Cc1ccc(C)c(/C=C/C(=O)c2ccccc(=O)c2O)c1	-650.7%	2.2	11.6µM*	18.4µM*	8.2µM*	0.0%
COc1ccc(NC(=O)Cn2nnc(-c3ccccc3NS(=O)(=O)c3ccccc3)n2)cc1	-3.3%	12.8	23.1µM*	8.4%	2.91µM*	-7.6%
COc1ccc(/C=N/NC(=O)c2ccc(COCC(F)(F)C(F)F)cc2)cc1	-19.4%	-8.4	i	-28.2%	u	-2.6%
COc1ccc(CNC(=O)C2CCCN(S(=O)(=O)c3ccc(F)cc3)C2)cc1 (centres undefined)	9.9%	-17.6	x	-0.9%	x	1.0%
CCOC(=O)C1CCN(C(=O)C(CCSC)NC(=O)c2ccccc2OC)CC1 (centres undefined)	1.4%	-11.2	i	2.5%	i	0.8%
Cc1ccc(NC(=O)C(C)Oc2ccccc2)cc1S(=O)(=O)N1CCCCCC1 (centres undefined)	-1.4%	-6.1	i	13.3%	i	-2.7%
CN1C=C/C(=C\c2cc[n+](C)c3ccccc23)c2ccccc21	-23.5%	-1.5	i	0.581µM*	i	-20.3%
Cc1nc2ccccn2c(=O)c1CCN1CCC(C(=O)c2ccc(F)cc2)CC1	-9.7%	-17.3	i	9.2%	i	4.6%
Cc1cccc(-n2nnnc2S(C)(=O)=O)c1	x	x	i	x	u	x
COCCNC(=O)c1c(N)n(/N=C/c2cccs2)c2nc3ccccc3nc12	5.8µM*	-4.9	i	u	i	i
Cc1cc(NC(=O)C2CCCCC2)n(-c2nc3ccccc3[nH]2)n1	1.9%	2.6	u	u	u	-22.1%
Cc1nn(-c2nc3ccccc3[nH]2)c(=O)c2ccccc12	2.9%	-96.9*	1.3µM*	29.6%	5.8µM*	35.0%
CC(C)N=C(NS(=O)(=O)c1ccccc1)C(Cl)(Cl)Cl	5.8µM*	-23.5	5.8µM*	5.8µM*	23.1µM*	-0.9%
Cc1cc(-n2c(C)cc(C(=O)CSc3nnc4sc5ccccc5n34)c2C)no1	0.3%	-16.2	i	21.6%	u	5.2%
Cc1ccc(CN2CCc3nc(SCC(=O)Nc4cccc(C)c4C)[nH]c(=O)c3C2)cc1	x	x	i	x	i	x
O=C(Nc1ccc(C(F)(F)F)cc1)C1CCCN(S(=O)(=O)c2cccc3cccnc23)C1 (centres undefined)	x	x	i	x	i	x
CCCCNC(=O)COC(=O)c1c2c(nc3ccccc13)/C(=C/c1cccs1)CC2	5.17µM*	4.5	i	3.26µM*	u	367.3%
COc1ccc(-c2nc(SCC(=O)NCc3nc4ccccc4n3C)n3[nH]c(=O)cc3n2)cc1	x	x	i	x	u	x
NC(=S)NN=C1c2ccccc2-c2c(F)c(F)c(F)c(F)c21	14.6µM*	-15.5	u	6.51µM*	u	-7.4%
COc1ccc(C(C[N+](=O)[O-])c2c(C)[nH]n(-c3ccccc3)c2=O)cc1 (centres undefined)	u	-11.0	i	11.6µM*	i	-1.6%[11.5 µM]
Cc1ccccc1NC(=O)OCc1cccnc1Sc1ccc(Cl)cc1	-6.7%	-2.1	i	0.4%	i	u
C=CCn1c(C)cc(C(=O)CSc2nc3ccccc3[nH]2)c1C	-0.7%	-3.4	i	20.3%	i	-1.7%
COc1ccc(/C=N/NC(=O)c2ccc(CN3c4cccc5cccc(c45)S3(=O)=O)cc2)cc1	0.8%	-9.3	i	15.7%	i	53.3%
CC(=O)Nc1ccc(S(=O)(=O)NCCSCc2ccc(Cl)cc2Cl)cc1	-1.6%	18.7	u	12.6µM*	u	-23.2%
SMILES	SW480 rereplic	Giardia killer	KB-3-1 tox	MCF10A rereplic	KB-V1 MDR tox	ASM inhibitor
CCOc1cc(C(=O)NCc2ccccc2)ccc1OCC(=O)N1CCOCC1	-270.1%[1.84 µM]	1.6	u	3.8%	i	-0.3%
N#C/C(=C(/O)CCl)c1nc(-c2ccccc2)cs1	u	-3.7	u	u	u	8.6%
COc1cccc(NC(=O)CN(C)C(=O)c2cccnc2Sc2ccc(C)c(C)c2)c1	9.1%	-11.8	i	2.7%	u	x
CCN(c1ccccc1)c1ncnc2c1cnn2-c1ccc(C)cc1C	x	x	i	x	i	x
N#CC[n+]1cccc(Br)c1	x	x	i	x	i	x
CN(C)C(=O)c1cccc(-c2cc(NC=O)c3ncc(-c4ccc(F)cc4)n3c2)c1	x	x	u	x	20.6µM*	x
Cc1cccc(NC(=S)N2CCn3cccc3C2c2cccnc2)c1 (centres undefined)	-5.5%	-11.1	i	-1.5%	16.4µM*	7.1%
Cc1cs/c(=N\N=C\c2ccccc2)n1Cc1ccco1	-4.0%	-15.6	u	u	16.4µM*	-4.8%
COc1ccc(Cl)cc1C(=O)Nc1ccccc1N1CCCCC1	4.7%	-6.0	i	9.0%	i	-2.1%
O=C(Oc1c(CN2CCOCC2)cc(Cl)c2cccnc12)c1ccccc1Br	3.26µM*	-18.9	u	u	u	-2.0%
COc1ccc2[nH]c(=O)c(CN(C(=O)NC3CCCCC3)C3CCCC3)cc2c1	-5.5%	-11.3	i	u	14.6µM*	-0.4%
COc1cc(N)c(Cc2nccc3cc(OC)c(OC)cc23)cc1OC	7.1%	-24.5	i	-8.5%	i	5.4%
Cc1ccccc1C(=O)Nc1ccc(S(=O)(=O)N2CCC(c3nc4ccccc4s3)CC2)cc1	x	x	i	x	i	x
Cc1[nH]n(-c2cccc3ccccc23)c(=O)c1/C=N/NC(=O)c1cccc([N+](=O)[O-])c1	u	10.0	u	u	3.26µM*	-2.1%
COc1ccc(NC(=O)C(C)n2nnc3sc(-c4ccccc4)cc3c2=O)cc1Cl (centres undefined)	x	x	i	x	i	x
